Source: PubChem (several laboratories)
NALP3 yeast inh = blocks the NALP3 inflammasome reconstituted in yeast; actives 0.39% (n = 330,000); Yeast reconstituted NLRP3/ASC/caspase-1, beta-gal luminescence, 24 h; inhibition, % at 10 µM; AID 2825;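 active = inhibition of 50% or more; inactive = inhibition below 50%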
NALP1 inh = blocks the NALP1 inflammasome reconstituted in yeast. actives 0.61% (n = 280,000). inhibition, % at 10 µM. S. cerevisiae NALP1/ASC/caspase-1 growth, X-gal OD620, 72 h. AID 2071; in the data active = inhibition mostly above about 24%, no sharp cut-off; inactive = mostly below about 32%
tim23-1 inh = tim23-1 yeast growth inhibition | actives 1.3% (n = 330,000) | inhibition, % at 20 µM | S. cerevisiae tim23-1 growth, BacTiter-Glo luminescence, 24 h;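 active = growth inhibition of the mutant yeast at or above 50%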;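 note: temperature-sensitive mutant grown at 25 °C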
PfHsp90 yeast 2 = growth inhibition of yeast expressing Plasmodium Hsp90; S. cerevisiae expressing PfHsp90, BacTiter-Glo ATP, 48 h; yeast lacking PDR1 and PDR3 efflux regulators; inhibition, % at 9.4 µM; actives 0.32% (n = 310,000);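 active = every replicate shows inhibition above about 80%, whatever the replicate mean, limit read from the data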
TIM10 inh = TIM10 yeast growth inhibition. inhibition, % at 10 µM. actives 1.4% (n = 330,000). S. cerevisiae TIM10 strain growth, BacTiter-Glo luminescence, 24 h;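 active = inhibition of 40% or more at the single tested concentration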;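 note: wild-type TIM10 isogenic control strain grown at permissive 25 °C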
tim10-1 inh = tim10-1 yeast growth inhibition. S. cerevisiae tim10-1 ts strain growth, BacTiter-Glo, 24 h. inhibition, % at 20 µM. actives 2.2% (n = 330,000). AID 463190;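 active = inhibition of at least 40%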;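 note: mutant grown at 25 °C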
Large screens that a line does not name were inactive. Compounds with a hit are over-represented: about 4.1% of the library has one in this group of screens.

Nc1ccc2c(c1)C/C(=C/c1ccco1)C2=O	NALP1 inh 49
CCOc1ccc(C(=O)C(CN2CCOCC2)c2ccccc2)cc1 (stereo not drawn)	NALP1 inh 84 (no result: NALP3 yeast inh, tim23-1 inh, TIM10 inh, tim10-1 inh)
CCCCn1c(N)c(N(CC(C)C)C(=O)c2ccc(OCC3CCCO3)cc2)c(=O)[nH]c1=O (stereo not drawn)	none (no result: NALP1 inh)
Cc1ccc(NC(=O)c2oc3ccccc3c2NC(=O)c2ccc3c(c2)OCO3)cc1	NALP1 inh 31
CN1CCC(OC(=O)c2cc3cc(Br)ccc3oc2=O)CC1	none
CCCOc1cccc(OCCSc2nc(C)cc(=O)[nH]2)c1	none
COc1ccc(OC)c(NC(=O)C2CCN(S(=O)(=O)c3cccs3)CC2)c1	NALP1 inh 39 (no result: PfHsp90 yeast 2)
O=C(Cc1ccccc1)NNC(=O)C1CC=CCC1 (stereo not drawn)	none
CNC(CC(=O)c1ccc([N+](=O)[O-])cc1)C(Cl)(Cl)Cl (stereo not drawn)	NALP1 inh 115, PfHsp90 yeast 2 109 (no result: NALP3 yeast inh, tim23-1 inh, TIM10 inh, tim10-1 inh)
C=CCNC(=O)C1CCN(c2cc(C)nc(-c3ccccc3)n2)CC1	none
CCN1C(=O)c2ccc(C(=O)NCc3ccco3)cc2C1=O	NALP1 inh 31
COc1cc(N2CCCC2)c(OC)cc1/C=C(/C#N)c1cccc(F)c1	NALP1 inh 44 (no result: NALP3 yeast inh, tim23-1 inh, TIM10 inh, tim10-1 inh)
COc1ccc(NC(=O)CSc2nnc(CC(=O)Nc3ccc(F)cc3)n2C)cc1	none
Oc1cc2c(cc1C(c1ccc(Br)cc1)N1CCCC1)OCO2 (stereo not drawn)	NALP1 inh 43
O=C(CCCC(=O)N(CC(=O)NC1CCCCC1)c1ccccc1F)Nc1ccccn1	none
CCOc1cccc(CNCCSc2nnnn2C)c1	NALP1 inh 27
CCOC(=O)c1nn(-c2ccc(F)cc2)c(=O)cc1OCC(=O)Nc1ccc(F)c(F)c1	none (no result: NALP1 inh, PfHsp90 yeast 2)
CCn1ccnc1CNC(=O)c1ccc2oc(CCCc3ccccc3)nc2c1	none
O=Nc1c(O)c2ccccc2c2ccccc12	PfHsp90 yeast 2 111 (no result: NALP3 yeast inh, NALP1 inh, tim23-1 inh, TIM10 inh, tim10-1 inh)
Cc1cc(OCCCCCn2ccnc2)cc(C)c1Cl	NALP1 inh 26
CCOc1cc(C2/C(=C(\O)c3cc(C)ccc3C)C(=O)C(=O)N2CCN(C)C)ccc1O (stereo not drawn)	NALP1 inh 40
COc1ccc(-n2c(CCc3ccccc3)nnc2SCC(=O)NCc2ccccc2)cc1	none
Oc1ccccc1N=Cc1sc2ccccc2c1Cl	NALP1 inh 54
CCn1c2c(c(=N)c3c1CCC3)CCCC2	none (no result: PfHsp90 yeast 2)
Cn1cnc([N+](=O)[O-])c1S(=O)(=O)c1ccc(Cl)cc1	NALP1 inh 80 (no result: NALP3 yeast inh, tim23-1 inh, TIM10 inh, tim10-1 inh)
CCC1Nc2ncnc(N3CCCCC3)c2N(Cc2ccc(OC)cc2)C1=O (stereo not drawn)	none (no result: NALP1 inh)
COc1ccc2c(c1)OC[C@H]1[C@H]2N2C(=O)c3cc(Cl)ccc3NC(=O)[C@@]2(C)[C@H]1c1ccccc1	PfHsp90 yeast 2 active (no result: NALP1 inh)
O=C(/C=C/c1ccccc1)NC(=S)NNC(=O)c1cnccn1	PfHsp90 yeast 2 109 (no result: NALP1 inh)
CN(C)c1ccc(NS(=O)(=O)c2ccc(-c3csnn3)cc2)cc1	NALP1 inh 43 (no result: PfHsp90 yeast 2)
Brc1ccc(-c2nnc3ccc(N4CCN(c5ccccc5)CC4)nn23)cc1	NALP1 inh 30 (no result: PfHsp90 yeast 2)
COc1ccc(-c2nn(-c3ccccc3)cc2C(=O)N2CCN(S(=O)(=O)c3cccc(F)c3)CC2)cc1	PfHsp90 yeast 2 105 (no result: NALP1 inh)
CCS(=O)(=O)N1CCC(C(=O)NCc2cc(OC)ccc2OC)CC1	NALP1 inh 41
O=C(C1CC1)N1CCc2[nH]c3ccccc3c2C1	none (no result: PfHsp90 yeast 2)
Cc1cccc2c1nc(-c1ccccc1)n1nnnc21	none (no result: PfHsp90 yeast 2)
OC(COc1ccc(OCc2ccccc2)cc1)CN1CCOCC1 (stereo not drawn)	NALP1 inh 39
Cc1cc2nc(-c3cc(N4CCOCC4)ccc3[N+](=O)[O-])ccn2n1	none (no result: PfHsp90 yeast 2)
Cc1ccc(/C=N/NC(=O)CN2CCN(Cc3ccccc3)CC2)o1	NALP1 inh 45
Cc1[nH]c2nc3ccccc3n2c(=O)c1CCC(C)C	none
COc1ccc(/C=C/C(=O)c2c(C)nc3ccccn23)cc1	none (no result: PfHsp90 yeast 2)
O=C(N/N=C/c1ccncc1)NC12CC3CC(CC(C3)C1)C2	none
CC(C)CN(C(=O)CN(C)CC(=O)Nc1ccc(Cl)c(C(F)(F)F)c1)c1c(N)n(CC(C)C)c(=O)[nH]c1=O	none (no result: NALP1 inh)
Cc1ccc(C)c(S(=O)(=O)N2CCN(C(=O)Cn3[nH]c(=O)c4ccccc4c3=O)CC2)c1	none (no result: NALP1 inh, PfHsp90 yeast 2)
CC(C)[C@H](NC(=O)c1ccccc1)C(=O)OCC(=O)c1ccc(S(=O)(=O)N2CCCCC2)cc1	none (no result: NALP1 inh)
O=C(Nc1nc(-c2ccccn2)cs1)c1ccc(-c2ccccc2F)o1	PfHsp90 yeast 2 96 (no result: NALP1 inh)
Cc1cc(C)c(C)c(OCC(=O)N2CCOCC2)c1	NALP1 inh 44
CN(C)S(=O)(=O)c1ccc(N2CCCC2)c(C(=O)Nc2ccccc2Br)c1	none (no result: NALP1 inh, PfHsp90 yeast 2)
CCN(CC)S(=O)(=O)c1cccc(NC(=O)Nc2cccc(C(F)(F)F)c2)c1	NALP1 inh 37 (no result: PfHsp90 yeast 2)
COc1ccccc1NC(=O)CSc1ccc2nnc(CCNC(=O)c3ccccc3)n2n1	none
O=c1c(Br)ccc(Br)cc1Br	PfHsp90 yeast 2 120 (no result: NALP3 yeast inh, NALP1 inh, tim23-1 inh, TIM10 inh, tim10-1 inh)
CCOC(=O)c1cc([N+](=O)[O-])c([N+](=O)[O-])cc1NC(C)=O	PfHsp90 yeast 2 100 (no result: NALP3 yeast inh, tim23-1 inh, TIM10 inh, tim10-1 inh)
Cc1noc(C)c1NC(=O)Nc1ccc2c(c1)C(=O)N([C@H](C)CO)C[C@H](C)[C@@H](CN(C)S(=O)(=O)c1c(C)noc1C)O2	none (no result: NALP1 inh)
CCOC(=O)c1ccc(NC(=O)C2COc3ccccc3O2)cc1 (stereo not drawn)	none
Cc1cc(=O)[nH]c(SCCCOc2ccc(F)cc2)n1	NALP1 inh 41
CCn1c(CNc2ccc(Cl)cc2)nnc1SCc1ccc(Cl)cc1	PfHsp90 yeast 2 127
CCCc1nnc(NC(=O)CC(=O)Nc2ccccc2C(=O)O)s1	NALP1 inh 40
Cc1ccc(C(=O)NCCC2=CCCCC2)cc1S(=O)(=O)N1CCOCC1	none (no result: NALP1 inh, PfHsp90 yeast 2)
Cc1cnc(NC(=O)c2cccs2)s1	NALP1 inh 34
CC(=O)N(C)c1ccc(OCC(O)Cn2c3ccc(Cl)cc3c3cc(Cl)ccc32)cc1 (stereo not drawn)	PfHsp90 yeast 2 98
O=C(NCc1cccnc1)c1ccc(NS(=O)(=O)c2cccc([N+](=O)[O-])c2)cc1	none (no result: NALP1 inh)
CCOC(=O)c1cnc(-n2nc(C)cc2C)nc1NNc1cc(-c2ccccc2)nc(C)n1	none (no result: PfHsp90 yeast 2)
Cc1ccc2nc(SCc3ccc([N+](=O)[O-])cc3)nc(C)c2c1	none (no result: PfHsp90 yeast 2)
Cc1onc(-c2ccccc2)c1C(=O)N1CCC(CO)(Cc2ccccc2)CC1	none
CCOc1cccc2cc(C(=O)NCc3ccc(Cl)cc3)c(=N)oc12	none
CCC(=O)OCC(=O)c1c(N)n(Cc2ccccc2)c(=O)n(C)c1=O	NALP1 inh 32
Cc1ccc2oc(=O)c3cnn(CC(=O)N(CCN(C)C)Cc4ccco4)c3c2c1	NALP1 inh 41
COc1ccc(CCNC(=O)CN(c2ccccc2OC)S(C)(=O)=O)cc1	NALP1 inh 30 (no result: PfHsp90 yeast 2)
OC(CN1CCCCC1)Cn1c2ccc(Cl)cc2c2cc(Cl)ccc21 (stereo not drawn)	NALP1 inh 49
O=C(CCCn1c(=O)[nH]c2ccsc2c1=O)NCc1cccs1	NALP1 inh 21
O=C(O)c1ccccc1C(=O)c1ccc(-c2ccccc2)cc1	none
COc1cccc(/C(C)=N/NS(=O)(=O)c2ccc(Cl)cc2)c1	none
COc1cc(NC(C)CCCN)c2ncccc2c1Oc1ccccc1 (stereo not drawn)	NALP1 inh 58
Cc1ccc(/C=[N+](\[O-])c2ccc(N(C)C)cc2)c2nsnc12	PfHsp90 yeast 2 109
